# High-throughput results as filed in PubChem BioAssay.
# DAX1 inh-1: inhibitors of DAX1 repression of SF-1 activated StAR promoter; HEK293T StAR-luciferase reporter, SF-1/DAX-1 repression relief; inhibition, % at 6.8 µM; hit rate 1.1% among 370,000; AID 652010;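 active = inhibition above the mean over all tested compounds plus 3 SD, cut at about 3.6% in these data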;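 also: 0% = DAX-1 cells with DMSO and 100% = cells lacking DAX-1 with DMSO; higher inhibition means more luminescence from relief of DAX-1 repression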
# hcDAF-12 act: activates DAF-12 receptor from parasite H. contortus | hit rate 1.4% among 370,000 | HEK293 hcDAF-12 lit1-tk-luc reporter, luminescence; 0% DMSO, 100% Δ7-dafachronic acid | activation, % at 6.8 µM;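 active = activation above the mean of all tested compounds plus 3 SD, cut at about 5.5% in these data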;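 also: 100% = response to 3 µM Δ7-dafachronic acid high control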
# ssDAF-12 act: S. stercoralis DAF-12 activation, primary screen. HEK293 ssDAF-12/GRIP1 lit1-tk-luc reporter, luminescence; % of 3 µM dafachronic acid response. activation, % at 6.8 µM. hit rate 1% among 370,000. AID 652126;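 active = activation above the mean over all tested compounds plus 3 SD, cut at about 0.9% in these data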;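 also: 0% = DMSO-only wells and 100% = 3 µM delta7-dafachronic acid wells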
# AHR act: activates the human aryl hydrocarbon receptor; P35869; AHR-responsive luciferase reporter cells, luminescence; activation, % at 5 µM; hit rate 2.5% among 320,000; in the data active = activation above about 47%;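 also: 0% = vehicle wells and 100% = reference agonist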
# DAX1 inh-2: inhibits human nuclear receptor DAX1. P51843. HEK293 Gal4-DAX1 luciferase reporter, luminescence. inhibition, % at 6.75 µM. hit rate 0.99% among 340,000. AID 504766;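 active = inhibition above the mean over all tested compounds plus 3 SD, cut at about 4.2% in these data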;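 also: 0% = DAX1-transfected cells with DMSO and 100% = empty-vector control cells with DMSO; inhibition shows as a rise in luminescence from relieved DAX1 repression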
# Target sequence (P51843 207-470 limits assumed): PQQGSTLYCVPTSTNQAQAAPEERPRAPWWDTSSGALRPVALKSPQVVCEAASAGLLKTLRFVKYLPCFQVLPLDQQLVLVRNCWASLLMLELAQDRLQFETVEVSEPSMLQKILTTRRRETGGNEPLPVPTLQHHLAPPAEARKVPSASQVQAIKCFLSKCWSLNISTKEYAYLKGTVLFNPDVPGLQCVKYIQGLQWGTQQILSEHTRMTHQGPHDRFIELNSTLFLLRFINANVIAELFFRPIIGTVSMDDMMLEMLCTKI
# hgDAF12 agonist: hgDAF-12 agonism, primary luciferase screen; HEK293 GAL4-hgDAF12 UAS-luciferase reporter, agonist luminescence; normalized to butyrate control; activation, % at 6.8 µM; hit rate 1.8% among 370,000;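 active = activation above a cutoff set at the mean of all screened compounds plus 3 SD, cut at about 10% in these data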;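 also: 0% = DMSO wells and 100% = sodium butyrate wells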
# DAX1 conf: confirmation of human DAX1 (NR0B1) inhibitors. shares compounds with DAX1 inh-1. HEK293T StAR-promoter luciferase reporter, SF-1/DAX-1 repression. inhibition, % at 6.8 µM. hit rate 87% among 2,400. AID 652134;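 active = inhibition above the average of every tested compound plus 3 SD, cut at about 3.8% in these data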;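 also: 0% = DAX-1 cells with DMSO and 100% = no DAX-1 control cells with DMSO; active compounds raise luminescence by relieving repression of the StAR reporter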
# Target sequence (P51843 whole entry, looked up): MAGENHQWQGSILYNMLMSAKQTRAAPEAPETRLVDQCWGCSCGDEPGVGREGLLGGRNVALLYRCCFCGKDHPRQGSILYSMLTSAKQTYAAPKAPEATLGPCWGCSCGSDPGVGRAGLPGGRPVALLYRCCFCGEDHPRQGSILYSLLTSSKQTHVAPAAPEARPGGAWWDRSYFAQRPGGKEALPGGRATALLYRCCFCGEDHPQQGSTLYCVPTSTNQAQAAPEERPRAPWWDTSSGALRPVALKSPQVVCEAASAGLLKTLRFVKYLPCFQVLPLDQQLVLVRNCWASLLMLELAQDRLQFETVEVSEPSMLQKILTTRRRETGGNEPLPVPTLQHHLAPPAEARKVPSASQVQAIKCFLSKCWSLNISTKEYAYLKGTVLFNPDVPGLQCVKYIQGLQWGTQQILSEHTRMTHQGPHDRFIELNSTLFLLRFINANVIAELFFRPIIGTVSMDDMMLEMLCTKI
# SF1 mutant ctr: nonselective inhibitor or artifact in SF-1 mutant DAX1 counter-screen | shares compounds with DAX1 inh-1 | HEK293 StAR-luciferase, SF-1 AF2 mutant, luminescence | inhibition, % at 6.8 µM | hit rate 78% among 2,400 | AID 652136;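 active = inhibition above the mean of all tested compounds plus 3 SD, cut at about 3% in these data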;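 also: 0% = DAX-1 transfected cells with DMSO and 100% = cells without DAX-1 with DMSO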
# LXR ag: activates human LXR-beta, counter-screen for hcDAF-12 agonists. shares compounds with hcDAF-12 act. HEK293 Gal4-LXR tk-luc reporter, luminescence, 24 h; normalized: DMSO 0%, positive control 100%. activation, % at 6.8 µM. 3,400 tested, under 10 active;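 active = mean percent activation of the reporter above a cutoff set as the average over tested compounds plus their standard deviation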
# hcDAF12 conf: hcDAF-12 agonism, confirmation assay; HEK293 hcDAF-12 lit1-tk-luc reporter, luminescence; % of Δ7-dafachronic acid response; hit rate 61% among 3,400; shares compounds with hcDAF-12 act; activation, % at 6.8 µM;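 active = mean activation across triplicate tests above the threshold derived from the earlier primary screen, cut at about 5.5% in these data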;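 also: 0% = DMSO only wells and 100% = 3 µM Δ7-dafachronic acid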
# hgDAF12 ag: confirmation of H. glycines DAF-12 agonists; hit rate 80% among 3,300; HEK293 GAL4-hgDAF12 luciferase reporter, agonist mode; percent of butyrate response; activation, % at 6.8 µM; shares compounds with hgDAF12 agonist;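 active = mean activation over triplicate wells above the hit cutoff derived from the earlier primary screen, cut at about 11% in these data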;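 also: 0% = DMSO low control and 100% = 2 mM sodium butyrate high control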
# LXRb DAF12 ctr: LXR-beta agonism as DAF-12 counter-screen; shares compounds with hgDAF12 agonist; HEK293 Gal4-LXR luciferase reporter, 24 h; activation, % at 6.8 µM; 3,300 tested, under 10 active;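 active = mean activation of the triplicate above a set limit carried over from the primary screen, none filed active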
# Active calls of the source: *; . = not tested or not shown. Hits are enriched below; roughly 5.7% of the tested compounds scored in any of these assays.
SMILES,DAX1 inh-1,hcDAF-12 act,ssDAF-12 act,AHR act,DAX1 inh-2,hgDAF12 agonist,DAX1 conf,SF1 mutant ctr,hgDAF12 ag,LXRb DAF12 ctr,others
O=C(CCC(=O)N1CCOCC1)NCCc1ccccc1,1.0,0.6,-1.0,1.5,-0.6,3.9,.,.,.,.,
Nc1cccc(-c2nc3ccc(N)cc3s2)c1,-0.6,1.7,-0.3,10.1,-0.3,6.3,.,.,.,.,
COc1ccc(/C=C2\CCCC3C2=NN(C(=O)COC(=O)CNC(=O)c2ccccc2)C3c2ccc(OC)cc2)cc1 (stereo not drawn),0.7,-0.3,-0.7,-3.6,-1.9,-0.5,.,.,.,.,
Cc1ccc(NC(=S)N=Nc2c(O)[nH]c3ccccc23)cc1,-1.4,-0.4,-1.9,-5.1,0.0,-4.2,.,.,.,.,
O=C(Nc1ccc(-c2nc3ccccc3[nH]2)cc1)c1ccc2c(c1)OCO2,0.0,-1.6,-2.3,16.8,-1.3,-6.0,.,.,.,.,
Fc1cccc(/C=N/Nc2nncc3ccccc23)c1,2.7,12.1*,1.5*,55.3*,-1.2,21.0*,.,.,23.4*,1.2,LXR ag=1.8;hcDAF12 conf=13.9*
O=C(/C=C/c1ccccc1)Nc1cc(C(=O)O)cc(C(=O)O)c1,-0.3,-0.4,-1.5,-2.9,-0.1,-3.3,.,.,.,.,
Cc1ccc(S(=O)(=O)NCc2cc(=O)n(C)c(=O)n2C)cc1C,0.1,1.1,-0.7,1.3,0.1,2.1,.,.,.,.,
Cc1ccc2nc(-c3ccc(NC(=O)COC(=O)c4ccc(=O)[nH]c4)cc3)sc2c1,8.4*,11.3*,1.2*,-3.1,0.9,21.8*,14.4*,8.5*,22.8*,1.4,LXR ag=1.7;hcDAF12 conf=10.9*
CCOc1ccc(NS(=O)(=O)c2ccc(C(=O)N(C)CC(=O)Nc3ccc(C)cc3)cc2)cc1,-1.4,-2.4,-1.4,-0.2,-0.7,-2.1,.,.,.,.,
COc1cc(SC)ccc1C(=O)Nc1nccs1,4.7*,11.5*,1.3*,52.4*,-0.7,17.0*,15.2*,5.6*,16.6*,1.0,LXR ag=2.2;hcDAF12 conf=13.6*
COc1ccc(C(=O)NC2=Nc3ccccc3N=C(C)C2c2ccccc2)cc1 (stereo not drawn),9.6*,8.9*,0.9*,5.2,17.9*,59.2*,22.8*,18.7*,38.7*,0.2,LXR ag=0.2;hcDAF12 conf=0.7
CN(C)c1ccc(N=Nc2nccs2)cc1,7.0*,9.7*,2.2*,.,-0.3,18.3*,15.8*,5.9*,19.8*,0.8,LXR ag=1.7;hcDAF12 conf=10.9*
COc1ccc(/C=N/Nc2nc3ccccc3o2)cc1O,5.5*,12.4*,0.8,33.3,0.3,14.9*,5.4*,2.1,6.9,0.6,LXR ag=1.0;hcDAF12 conf=6.6*
Cc1cccc(-c2noc(-c3ccc4c(c3)OCO4)n2)c1,4.8*,3.5,-0.2,21.4,-0.6,13.3*,12.8*,5.0*,14.1*,1.2,
COc1cccc(S(=O)(=O)N(C)C[C@H]2Oc3ncc(Br)cc3C(=O)N([C@H](C)CO)C[C@H]2C)c1,-0.7,-1.3,-1.8,.,2.0,2.5,.,.,.,.,
Cc1ccc(NC(=O)/C(Cl)=C\c2ccccc2)cc1,6.5*,6.4*,1.6*,-5.8,-0.4,16.6*,18.1*,8.1*,20.5*,1.3,
COc1ccc2nc(NC(=O)C3CCCO3)sc2c1 (stereo not drawn),5.8*,4.1,0.3,5.3,4.3*,15.3*,11.1*,6.1*,11.8*,0.8,
O=C(Nc1cccc(Cl)c1)Nc1ccccc1C(=O)O,4.7*,5.2,-0.8,17.4,-1.0,14.2*,11.1*,7.6*,15.0*,0.6,
COC(=O)C1=C(C)N(Cc2cccc(C(F)(F)F)c2)C(=NCc2ccccc2C(F)(F)F)NC1c1cccc(F)c1 (stereo not drawn),-0.6,-0.8,-1.3,.,.,3.3,.,.,.,.,
CC(C)(C)c1ccc(C(=O)Nc2ccccc2Cl)cc1,7.7*,10.1*,1.5*,10.2,5.0*,32.1*,15.9*,6.5*,18.7*,1.1,LXR ag=1.5;hcDAF12 conf=9.4*
Fc1ccc(C2CC(c3ccco3)=NN2c2ccccc2)cc1 (stereo not drawn),-0.8,-0.2,-0.9,-4.2,-0.7,1.2,.,.,.,.,
O=C(CCC(=O)N1CCCC(Nc2ccccc2)C1)c1ccc(F)cc1 (stereo not drawn),-0.1,-2.1,-1.6,-0.4,-0.6,-2.9,.,.,.,.,
Cc1ccc2nc(-c3ccc(F)cc3)c(Cc3ccccn3)n2c1,9.3*,8.6*,0.4,.,.,14.4*,8.1*,6.7*,11.2*,0.8,LXR ag=0.5;hcDAF12 conf=1.2
CN(Cc1nc(-c2ccc(Cl)cc2)no1)C(=O)CCN1C(=O)[C@H]2CC=CC[C@H]2C1=O,-3.4,-2.1,-1.7,1.7,-0.1,-3.5,.,.,.,.,
SMILES,DAX1 inh-1,hcDAF-12 act,ssDAF-12 act,AHR act,DAX1 inh-2,hgDAF12 agonist,DAX1 conf,SF1 mutant ctr,hgDAF12 ag,LXRb DAF12 ctr,others
CCn1c(C)cc(C(=O)COC(=O)c2cccnc2SC)c1C,5.9*,5.3,-0.4,-0.3,7.9*,14.6*,6.1*,4.4*,14.3*,0.7,
CCCc1cc2c(O)ccc(O)c2c(=O)o1,-1.8,-0.6,-1.1,.,.,-1.6,.,.,.,.,
C[C@@H]1CN([C@@H](C)CO)C(=O)CCCn2nncc2CO[C@H]1CN(C)CC1CC1,-0.1,-0.5,-0.5,.,.,-0.5,.,.,.,.,
CCCCCCCCN1C(=O)[C@@H](CC(=O)NCCCCc2ccccc2)C[C@@]2(C(=O)OC)C1=C[C@H](COCc1ccccc1)O[C@@H]2C,0.5,0.0,-0.4,.,.,5.0,.,.,.,.,
O=C(COc1ccc2ccccc2c1)Nc1nccs1,3.6*,6.7*,-0.4,14.4,-1.2,19.1*,.,.,18.1*,1.2,LXR ag=1.7;hcDAF12 conf=7.2*
Nc1c(C(=O)Nc2ccc3c(c2)OCCO3)nnn1Cc1ccc(Br)cc1,8.1*,9.4*,1.3*,50.8*,1.9,21.9*,12.4*,8.6*,21.9*,0.8,LXR ag=1.4;hcDAF12 conf=6.7*
Cc1ccc(S(=O)(=O)Nc2nc(-c3ccc(F)cc3)cs2)cc1,0.1,1.8,-1.0,1.5,-0.3,0.6,.,.,.,.,
Oc1ccc(-c2nnc(-c3ccc(O)cc3)nn2)cc1,5.5*,6.5*,0.8,-1.0,-0.9,15.0*,13.1*,8.4*,21.1*,1.1,
CN(C)c1ccc(N=Nc2ccccc2C(=O)OCC(=O)N2CCCC2)cc1,0.1,-1.1,-2.0,10.1,0.0,3.7,.,.,.,.,
